Results filed as inconclusive are left out. The source made the active and inactive calls. The call rests on the fitted dose curve; in most records, active means well fitted inhibition curve with a large enough effect; inconclusive means small, poorly fitted or top-dose-only effect; inactive means flat fitted curve, though single readings scatter.
Key:
[1] = tested on: CRL-7250; assay: Cytotoxic Profiling of Annotated Libraries Using Quantitative High-Throughput Screening (AID 1296008); settings: Five cell lines viability, CellTiter-Glo ATP luminescence, 48-72 h; max response: hits give low values; on max response: on the % scale 0 is the no-effect control and ±100 the full control effect
In short: (§1)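 Cytotoxicity was measured as CellTiter-Glo ATP luminescence, read after 10 min at room temperature. Compound treatment of the cells lasted 48 or 72 hr at 37 degrees Celsius in a qHTS format.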

[2] = tested on: HEK293; assay: as above; settings: Five cell lines viability, CellTiter-Glo ATP luminescence, 48-72 h; max response: hits give low values
In short: as §1

[3] = tested on: HaCat; assay: as above; settings: Five cell lines viability, CellTiter-Glo ATP luminescence, 48-72 h; max response: hits give low values
In short: as §1

[4] = tested on: KB-3-1; assay: as above; settings: Five cell lines viability, CellTiter-Glo ATP luminescence, 48-72 h; max response: hits give low values
In short: as §1

[5] = tested on: NIH3T3; assay: as above; settings: Five cell lines viability, CellTiter-Glo ATP luminescence, 48-72 h; max response: hits give low values
In short: as §1

[6] = tested on: HACAT; assay: qHTS assay to identify novel small-molecules to repurpose for Merkel cell carcinoma treatment (AID 1296009); settings: MCC and control cell lines, CellTiter-Glo viability, 72 h; at 44.8 µM (top of the series) unless noted
In short: (§2)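 Cell viability, measured as CellTiter-Glo luminescence, was normalized between DMSO and no-cell wells. The cells had been exposed to 8- or 11-point compound dilutions for 72 hr at 37 degree celsius.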

[7] = tested on: HEK293T; assay: as above; settings: MCC and control cell lines, CellTiter-Glo viability, 72 h; series mostly up to 44.8 µM
In short: as §2
Further: nearly all actives have a fitted effect of over 60% in size.

O=C(c1ccc(F)cc1)C1CCN(CCn2c(=O)nc3n(c2=O)CCCC3)CC1
inactive: max response [1] 3.3% | outcome [2] | outcome [3] inactive; activator | max response [4] -0.742% | max response [5] -0.166% | outcome [6] inactive; activator | Potency [7]

O=C(O[C@H]1[C@@H]2C=CO[C@@H](O[C@@H]3O[C@H](CO)[C@@H](O)[C@H](O)[C@H]3O)[C@@H]2[C@@]2(CO)O[C@@H]12)c1ccc(O)c(O)c1
inactive: outcome [1] | outcome [2] | outcome [3] | max response [4] 4.32% | outcome [5] | outcome [6] inactive [at 17.4 µM] | Potency [7]

C/C=C1/[C@H](O[C@@H]2O[C@H](CO)[C@@H](O)[C@H](O)[C@H]2O)OC=C(C(=O)OC)[C@H]1CC(=O)O[C@@H]1O[C@H](CO)[C@@H](O)[C@H](O)[C@H]1O
inactive: outcome [1] | outcome [2] | outcome [3] | outcome [4] | max response [5] 4.1% | outcome [6] inactive [at 17.4 µM] | Potency [7]

NCCOCCOCCNC(=O)Cc1ccc(Nc2nc(NCc3ccc(F)cc3)nc(NCC3CCCCC3)n2)cc1
inactive: outcome [1] | outcome [2] | outcome [3] | outcome [4] | outcome [5] | outcome [6] | Potency [7]

CC1[C@@H](O)[C@@H](O)C2[C@]3(C)C(C[C@H]4OC(=O)[C@H](O)[C@]1(O)[C@@]24C)C(C)(O)C[C@H](O)[C@H]3O (some centres not stated)
inactive: outcome [1] | outcome [2] | outcome [3] | max response [4] 4.32% | outcome [5] | outcome [6] inactive [at 17.4 µM] | Potency [7]

COc1ccc(C(=O)O[C@H]2CC(C)=CC[C@@]3(C)[C@@H](OC(C)=O)C[C@@](O)(C(C)C)[C@H]23)cc1
inactive: max response [1] -4.18% | outcome [2] | outcome [3] | max response [4] 7.38% | outcome [5] | outcome [6] inactive [at 17.4 µM] | Potency [7]

C=C1CC23CC1(O)CCC2C1=CC2OC(=O)C(C)(C2O)C1C3C(=O)O (configuration not stated)
inactive: max response [1] -8.2% | outcome [2] | outcome [3] | outcome [4] | max response [5] -19.3% | outcome [6] | Potency [7]

COC(=O)C1=COC(OC2OC(CO)C(O)C(O)C2O)C2C1CC(OC(=O)C(O)CC(=O)O)C2C (configuration not stated)
inactive: max response [1] -2.72% | outcome [2] | outcome [3] | outcome [4] | outcome [5] | outcome [6] inactive [at 17.4 µM] | Potency [7]

Clc1ccc(CN[C@H]2CCN(c3ncc(Br)cn3)C2)c(Cl)c1
inactive: max response [1] -7.31% | outcome [2] | outcome [3] | max response [4] -14.8% | max response [5] 4.57% | outcome [6] | Potency [7]

CC(CCC1C(C(=O)O)=CC(=O)CC1(C)C)O[C@@H]1O[C@H](CO)[C@@H](O)[C@H](O)[C@H]1O (some centres not stated)
inactive: max response [1] 1.37% | outcome [2] | outcome [3] | outcome [4] | outcome [5] | outcome [6] | Potency [7]

CCCCCCc1cccc(NC(=O)[C@H](N)CCP(=O)(O)O)c1
inactive: outcome [1] | outcome [2] | outcome [3] | outcome [4] | max response [5] -1.22% | outcome [6] inactive [at 9.27 µM] | outcome [7] inactive [at 9.27 µM]

C/C=C/C=C/C(CC(=O)O)Nc1ccc(C=O)cc1 (configuration not stated)
inactive: outcome [1] | outcome [2] | outcome [3] | max response [4] 5.57% | max response [5] 3.97% | outcome [6] | Potency [7]

COc1c(C)c2c(c(O)c1C/C=C(\C)CC/C=C(\C)CCC(=O)O)C(=O)OC2
inactive: max response [1] -4.04% | outcome [2] | outcome [3] | outcome [4] | max response [5] 0.0064% | outcome [6] | Potency [7]

COC1C=C([C@@H]2CC=C3[C@@]4(C)C(CC[C@]32C)[C@@]2(C)C=CC(=O)C(C)(C)C2C[C@H]4OC(C)=O)C(=O)O1 (some centres not stated)
inactive: outcome [1] | outcome [2] | outcome [3] | max response [4] -0.943% | outcome [5] | outcome [6] inactive [at 17.4 µM] | Potency [7]

CCC[C@@H]1C[C@@H](C(=O)N[C@@H]([C@H]2O[C@H](SC)[C@H](O)[C@@H](O)[C@@H]2O)[C@@H](C)O)N(C)C1
inactive: outcome [1] | outcome [2] | outcome [3] | outcome [4] | outcome [5] | outcome [6] | Potency [7]

CC1=CC2(O)/C=C/C(C)(O)CC(O)/C=C/C(=O)OC23C(=O)NC(CC(C)C)C3C1C (configuration not stated)
inactive: max response [1] -2.92% | outcome [2] | outcome [3] | max response [4] -3.67% | outcome [5] | outcome [6] inactive [at 17.4 µM] | Potency [7]

O=C1[C@H](O[C@@H]2O[C@H](CO)[C@@H](O)[C@H](O)[C@H]2O)Oc2ccccc2N1O
inactive: max response [1] 1.51% | outcome [2] | outcome [3] | max response [4] 3.12% | max response [5] 0.0797% | outcome [6] | Potency [7]

C=CC1(C)C=C2C(=O)CC3C(C)(C)CCCC3(C(=O)O)C2(O)CC1 (configuration not stated)
inactive: outcome [1] | outcome [2] | outcome [3] | outcome [4] | max response [5] -3.47% | outcome [6] | Potency [7]

CC1CC(=O)C2=C(O1)OC1(C)CCC3C(C)(C)C=CC(=O)C3(C)C1C2 (configuration not stated)
inactive: max response [1] -3.54% | outcome [2] | outcome [3] | outcome [4] | outcome [5] | outcome [6] | Potency [7]

CC1(C)C(=O)N2c3ccccc3[C@]3(CC(n4cnc5ccccc5c4=O)C(=O)O3)[C@H]2N1O (some centres not stated)
inactive: outcome [1] | outcome [2] | outcome [3] | outcome [4] | max response [5] 1.65% | outcome [6] inactive [at 17.4 µM] | Potency [7]

OCCc1ccc(O[C@@H]2O[C@H](CO)[C@@H](O)[C@H](O)[C@H]2O)c(O)c1
inactive: max response [1] 1.68% | outcome [2] | outcome [3] | outcome [4] | max response [5] -4.15% | outcome [6] | Potency [7]

C=C(C(=O)O)C1CCC(C)C2CCC(=O)OC2(C)C1 (configuration not stated)
inactive: max response [1] 4.24% | outcome [2] | outcome [3] | max response [4] 6.53% | max response [5] 0.163% | outcome [6] | Potency [7]

CC(NC(=O)CC(=O)O)c1nc2ccccc2c(=O)[nH]1 (configuration not stated)
inactive: max response [1] -1.93% | outcome [2] | outcome [3] | outcome [4] | outcome [5] | outcome [6] | Potency [7]

C=C[C@H]1[C@H](O[C@@H]2O[C@H](CO)[C@@H](O)[C@H](O)[C@H]2O)OC=C2C(=O)OCC[C@]21O
inactive: max response [1] 0.194% | outcome [2] | outcome [3] | max response [4] 0.223% | outcome [5] | outcome [6] | Potency [7]

CC(=O)c1c(O)cc2cccc3c2c1CC(C)(O)O3 (configuration not stated)
inactive: outcome [1] | outcome [2] | outcome [3] | max response [4] 4.55% | max response [5] -0.44% | outcome [6] | Potency [7]

CC1=CC(=O)C[C@H]2[C@@H]1CC[C@@H](C)[C@]21CO[C@H](c2ccoc2)C1=O
inactive: max response [1] 3.91% | outcome [2] | outcome [3] | max response [4] -0.71% | max response [5] -2.85% | outcome [6] | Potency [7]

C/C=C/C=C/C=C/C(=O)O[C@@H]1C=C(CO)C(O)(C(=O)O)[C@@]2(C)CCCC(C)(C)[C@H]12 (some centres not stated)
inactive: max response [1] 2.37% | outcome [2] | outcome [3] | max response [4] 0.213% | max response [5] -2.73% | outcome [6] inactive [at 17.4 µM] | Potency [7]

C[C@@H]1C[C@H](O[C@@H]2O[C@H](CO[C@@H]3OC[C@](O)(CO)[C@H]3O)[C@@H](O)[C@H](O)[C@H]2O)CC(C)(C)[C@H]1/C=C/[C@@H](C)O
inactive: max response [1] -2.76% | outcome [2] | outcome [3] | outcome [4] | outcome [5] | outcome [6] inactive [at 17.4 µM] | Potency [7]

CC(=O)OC1C=C(C(=O)O)C2(CO)CCC(C)C(C)(CCc3ccoc3)C2C1 (configuration not stated)
inactive: max response [1] -9.02% | outcome [2] | outcome [3] | outcome [4] | outcome [5] | outcome [6] inactive [at 17.4 µM] | Potency [7]

CC(=O)N[C@H]1CCN(c2ccc(C3=NOC(CN[S+](=O)([O-])C(C)C)C3)cc2F)C1 (some centres not stated)
inactive: max response [1] 3.89% | outcome [2] | outcome [3] | max response [4] -0.511% | outcome [5] | outcome [6] | Potency [7]

COc1cc2c(cc1O)C1(Cc3ccc4c(c3C1=O)OCO4)N(C)CC2 (configuration not stated)
inactive: max response [1] 3.99% | outcome [2] | outcome [3] | max response [4] 1.1% | outcome [5] | outcome [6] | Potency [7]

C(#Cc1cccc(CN2CCOCC2)c1)CCN1CCCCC1
inactive: max response [1] -3.48% | outcome [2] | outcome [3] | max response [4] 2.31% | max response [5] 1.81% | outcome [6] | Potency [7]

CC1(C)CC[C@]2(C(=O)O)CC[C@]3(C)C(=CCC4[C@@]5(C)C[C@H](O)[C@H](O[C@@H]6OC[C@H](O)[C@H](O)[C@H]6O)[C@@](C)(CO)C5CC[C@]43C)[C@@H]2C1 (some centres not stated)
inactive: outcome [1] | outcome [2] | outcome [3] | outcome [4] | max response [5] 2.89% | outcome [6] inactive [at 17.4 µM] | Potency [7]

CC1(C)OC(=O)C(OCC2CC2)=C1c1ccc(S(C)(=O)=O)cc1
inactive: outcome [1] | outcome [2] | outcome [3] | outcome [4] | outcome [5] | outcome [6] | Potency [7]

CC(C)C(=O)O[C@@H]1[C@@H](O)[C@@H](O[C@H]2O[C@H](CO)[C@@H](O)[C@H](O)[C@H]2O)O[C@H](CO)[C@H]1O
inactive: max response [1] -2.11% | outcome [2] | outcome [3] | max response [4] 3.97% | max response [5] 1.16% | outcome [6] inactive [at 17.4 µM] | Potency [7]

CC1=C2C(=O)C=C(CO)[C@@H]2[C@H]2OC(=O)[C@H](C)[C@@H]2[C@@H](O)C1
inactive: outcome [1] | outcome [2] | outcome [3] | max response [4] 1.39% | max response [5] -3.32% | outcome [6] | Potency [7]

Source: PubChem BioAssay (NCATS)
